Values joined by “and” are separate entries in the source; they are usually repeats but may differ in a detail not shown here. Identical values can stand only once. More than one record can exist for a structure, and the calls need not agree. Active and inactive are the calls of the source. Entries that show only a call come without a potency. Unless noted, calls come from the whole dose curve; as a rule, active = well fitted curve in the direction sought with a large enough effect in the repeat runs; inconclusive = weak or mixed curves; inactive = no such curve, though single readings can be large; an effect the other way counts as inactive or inconclusive.
How the values were obtained:
[1] = qHTS assay to identify small molecule antagonists of the thyroid receptor (TR) signaling pathway (AID 743065); note: nearly all actives have a fitted effect of over 55% in size; note: potency is the fitted concentration of half-maximal effect
Outline: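 Antagonism measured as loss of luciferase signal in GH3 cells stably carrying a TRE-luciferase reporter, co-treated with compound and T3 (1 nM final) for 23.5 h at 37 C. Viability was read in the same well by CellTiter-Fluor.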

[2] = system: thyroid hormone receptor (rat, GH3 cells); assay: qHTS assay to identify small molecule agonists of the thyroid receptor (TR) signaling pathway (AID 743066; calls by dose curve; note: potency is the fitted concentration of half-maximal effect)
[3] = molecular target: Estrogen receptor (Homo sapiens) (UniProt P03372); assay: qHTS assay to identify small molecule antagonists of the estrogen receptor alpha (ER-alpha) signaling pathway (AID 743069; active = well fitted curve in the direction sought with a large enough effect in the signal ratio in the repeat runs, not every such curve was filed as active; inconclusive = weak or mixed curves, or effect the other way; inactive = no such curve, though single readings can be large or run the other way; the % refers to the signal ratio; note: potency is the fitted concentration of half-maximal effect)
Chain of Estrogen receptor (Homo sapiens) (P03372 whole entry, looked up): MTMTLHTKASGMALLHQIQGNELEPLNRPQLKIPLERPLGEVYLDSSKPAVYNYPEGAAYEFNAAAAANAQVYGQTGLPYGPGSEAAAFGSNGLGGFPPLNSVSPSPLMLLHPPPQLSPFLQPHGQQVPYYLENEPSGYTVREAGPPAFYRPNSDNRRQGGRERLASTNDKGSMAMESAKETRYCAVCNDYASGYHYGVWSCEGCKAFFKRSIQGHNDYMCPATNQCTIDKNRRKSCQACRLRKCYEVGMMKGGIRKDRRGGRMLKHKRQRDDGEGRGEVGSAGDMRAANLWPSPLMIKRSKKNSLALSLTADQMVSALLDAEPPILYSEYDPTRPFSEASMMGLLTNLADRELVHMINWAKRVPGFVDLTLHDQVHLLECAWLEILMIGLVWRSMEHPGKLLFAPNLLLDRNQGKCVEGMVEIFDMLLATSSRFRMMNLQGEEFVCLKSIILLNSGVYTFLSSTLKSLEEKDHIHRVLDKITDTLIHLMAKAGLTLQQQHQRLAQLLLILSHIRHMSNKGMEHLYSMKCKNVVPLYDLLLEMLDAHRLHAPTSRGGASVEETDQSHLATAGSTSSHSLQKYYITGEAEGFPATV
Outline: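 ER-alpha-UAS-bla GripTite HEK293 line; 2% charcoal-stripped FBS overnight; plated, 4 hr 37C/5% CO2; cpd in DMSO + 17beta-estradiol, 18 hr 37C; LiveBLAzer B/G FRET substrate 2 hr RT; fluorescence intensity.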

[4] = qHTS assay to identify small molecule antagonists of the estrogen receptor alpha (ER-alpha) signaling pathway - cell viability counter screen (AID 743074; calls by dose curve;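 note: HEK293 cells carrying ER-alpha-UAS-bla reporter stimulated with 17beta-estradiol; nearly all actives have a fitted effect of over 45% in size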; note: potency is the fitted concentration of half-maximal effect)
[5] = molecular target: Estrogen receptor (Homo sapiens) (UniProt P03372); assay: qHTS assay to identify small molecule agonists of the estrogen receptor alpha (ER-alpha) signaling pathway (AID 743075; calls by dose curve;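 note: HEK293 GripTite cells with ER-alpha and UAS-driven beta-lactamase reporter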; note: potency is the fitted concentration of half-maximal effect)
[6] = molecular target: Estrogen receptor (Homo sapiens) (UniProt P03372); assay: qHTS assay to identify small molecule agonists of the estrogen receptor alpha (ER-alpha) signaling pathway using the BG1 cell line (AID 743079); note: nearly all actives have a fitted effect of over 20% in size
[7] = qHTS assay to identify small molecule antagonists of the estrogen receptor alpha (ER-alpha) signaling pathway using the BG1 cell line (AID 743080; calls by dose curve; note: nearly all actives have a fitted effect of over 25% in size; note: potency is the fitted concentration of half-maximal effect); settings: BG1Luc4E2 ERE-luciferase antagonist mode, luminescence; activity change, negative = inhibition: at 70.3 µM (top of the series) unless noted
Outline: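 Antagonist mode: compounds in DMSO were pinned onto BG1-Luc-4E2 cells alongside 17beta-estradiol agonist, incubated 21.5 h, and ERE-driven luciferase measured with ONE-Glo. Cytotoxicity was multiplexed using CellTiter-Fluor fluorescence.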

[8] = qHTS assay to identify small molecule antagonists of the estrogen receptor alpha (ER-alpha) signaling pathway using the BG1 cell line - cell viability counter screen (AID 743081);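 note: compound given together with 17beta-estradiol as the ER stimulus; nearly all actives have a fitted effect of over 45% in size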; note: potency is the fitted concentration of half-maximal effect
[9] = molecular target: Aromatase (Homo sapiens) (UniProt P11511); assay: qHTS assay to identify aromatase inhibitors (AID 743083); note: nearly all actives have a fitted effect of over 55% in size; note: potency is the fitted concentration of half-maximal effect
Chain of Aromatase (Homo sapiens) (P11511 whole entry, looked up): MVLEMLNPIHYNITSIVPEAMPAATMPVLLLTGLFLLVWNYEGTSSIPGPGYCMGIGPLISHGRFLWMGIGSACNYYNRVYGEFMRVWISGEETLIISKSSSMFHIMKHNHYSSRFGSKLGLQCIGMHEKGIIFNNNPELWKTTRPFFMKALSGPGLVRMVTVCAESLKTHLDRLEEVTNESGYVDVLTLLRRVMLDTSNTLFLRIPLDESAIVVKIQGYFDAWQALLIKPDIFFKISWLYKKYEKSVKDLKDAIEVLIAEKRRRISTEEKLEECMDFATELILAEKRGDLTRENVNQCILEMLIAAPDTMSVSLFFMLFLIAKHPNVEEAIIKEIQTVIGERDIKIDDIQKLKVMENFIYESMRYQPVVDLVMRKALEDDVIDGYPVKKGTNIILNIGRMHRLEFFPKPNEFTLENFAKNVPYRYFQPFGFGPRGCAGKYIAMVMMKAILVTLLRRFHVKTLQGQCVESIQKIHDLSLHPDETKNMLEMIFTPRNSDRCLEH

[10] = qHTS assay to identify aromatase inhibitors - cell viability counter screen (AID 743084);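 note: cells stimulated with testosterone during compound exposure; nearly all actives have a fitted effect of over 55% in size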; note: potency is the fitted concentration of half-maximal effect
[11] = molecular target: Aryl hydrocarbon receptor (Homo sapiens) (UniProt P35869); assay: qHTS assay to identify small molecule that activate the aryl hydrocarbon receptor (AhR) signaling pathway (AID 743085); note: nearly all actives have a fitted effect of over 15% in size; note: potency is the fitted concentration of half-maximal effect;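 for activation: HG2L7.5c1 human HepG2 liver cells with stably integrated DRE-driven firefly reporter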
Chain of Aryl hydrocarbon receptor (Homo sapiens) (P35869 whole entry, looked up): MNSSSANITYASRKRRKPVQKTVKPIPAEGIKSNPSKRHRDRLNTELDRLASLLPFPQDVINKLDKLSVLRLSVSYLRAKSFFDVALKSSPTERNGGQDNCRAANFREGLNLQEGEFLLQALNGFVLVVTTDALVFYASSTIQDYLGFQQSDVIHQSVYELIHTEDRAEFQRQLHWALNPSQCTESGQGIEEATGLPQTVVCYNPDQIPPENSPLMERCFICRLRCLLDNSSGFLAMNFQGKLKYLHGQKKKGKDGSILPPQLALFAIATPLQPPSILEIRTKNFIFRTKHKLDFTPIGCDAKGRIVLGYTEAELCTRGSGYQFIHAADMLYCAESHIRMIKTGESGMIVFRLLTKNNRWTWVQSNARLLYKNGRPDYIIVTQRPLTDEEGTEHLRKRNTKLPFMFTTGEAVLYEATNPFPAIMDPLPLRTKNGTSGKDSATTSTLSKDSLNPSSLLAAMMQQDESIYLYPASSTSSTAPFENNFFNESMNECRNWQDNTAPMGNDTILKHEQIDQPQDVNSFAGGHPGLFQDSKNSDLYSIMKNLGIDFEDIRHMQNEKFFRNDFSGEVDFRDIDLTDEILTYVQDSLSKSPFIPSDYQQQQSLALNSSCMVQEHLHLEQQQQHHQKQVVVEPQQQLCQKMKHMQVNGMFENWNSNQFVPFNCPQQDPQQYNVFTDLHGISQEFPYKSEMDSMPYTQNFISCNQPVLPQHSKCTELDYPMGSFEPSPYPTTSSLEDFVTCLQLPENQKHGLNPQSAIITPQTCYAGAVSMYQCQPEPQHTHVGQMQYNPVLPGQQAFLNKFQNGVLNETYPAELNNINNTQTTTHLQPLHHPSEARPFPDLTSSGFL
Outline: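 Luminescence (ONE-Glo) from a dioxin-responsive-element luciferase reporter in HG2L7.5c1 HepG2 cells after 24 hr compound exposure at 37C; viability measured by CellTiter-Fluor fluorescence beforehand.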

[12] = qHTS assay to identify small molecule that activate the aryl hydrocarbon receptor (AhR) signaling pathway - cell viability counter screen (AID 743086); note: nearly all actives have a fitted effect of over 45% in size; note: potency is the fitted concentration of half-maximal effect
Outline: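 Cytotoxicity counter screen: CellTiter-Fluor signal (30 min, 37 C) in 4000 HepG2 cells/well carrying the DRE-luciferase reporter, following 24 h compound exposure at 37 C.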

[13] = molecular target: Peroxisome proliferator-activated receptor gamma (Homo sapiens) (UniProt P37231); assay: qHTS assay to identify small molecule antagonists of the peroxisome proliferator-activated receptor gamma (PPARg) signaling pathway (AID 743191; calls by dose curve; note: nearly all actives have a fitted effect of over 30% in size; note: potency is the fitted concentration of half-maximal effect)
Chain of Peroxisome proliferator-activated receptor gamma (Homo sapiens) (P37231 whole entry, looked up): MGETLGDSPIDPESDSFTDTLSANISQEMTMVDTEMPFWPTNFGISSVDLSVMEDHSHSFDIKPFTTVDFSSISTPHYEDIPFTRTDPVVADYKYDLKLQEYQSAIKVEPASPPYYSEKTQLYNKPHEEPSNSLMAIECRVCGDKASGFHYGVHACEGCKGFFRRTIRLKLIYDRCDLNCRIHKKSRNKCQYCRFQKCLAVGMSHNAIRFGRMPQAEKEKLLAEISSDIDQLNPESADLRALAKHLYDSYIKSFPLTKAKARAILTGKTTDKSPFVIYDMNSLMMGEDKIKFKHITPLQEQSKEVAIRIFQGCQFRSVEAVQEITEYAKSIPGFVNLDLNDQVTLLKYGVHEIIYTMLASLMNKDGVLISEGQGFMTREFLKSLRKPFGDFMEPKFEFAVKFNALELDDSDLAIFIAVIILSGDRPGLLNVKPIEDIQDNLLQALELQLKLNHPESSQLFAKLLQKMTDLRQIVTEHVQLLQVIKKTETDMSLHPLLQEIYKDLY
Outline: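 Beta-lactamase reporter under UAS control in HEK293H PPARg-bla cells; compound treatment 17 h at 37C. Read-out: fluorescence intensity after 1 h room-temperature incubation with LiveBLAzer B/G FRET substrate.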

[14] = qHTS assay to identify small molecule antagonists of the peroxisome proliferator-activated receptor gamma (PPARg) signaling pathway - cell viability counter screen (AID 743194); settings: Potency: co-treated with 50 nM rosiglitazone unless noted; note: nearly all actives have a fitted effect of over 55% in size; note: potency is the fitted concentration of half-maximal effect
Outline: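 Viability was measured as CellTiter-Glo luminescence in GeneBLAzer PPARg UAS-bla HEK293H cells. These cells had been exposed 17 h at 37 C to compounds together with rosiglitazone at 50 nM final, with the beta-lactamase readout taken in the same wells.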

[15] = qHTS assay for small molecule agonists of the antioxidant response element (ARE) signaling pathway (AID 743202; active = well fitted activation curve with a large enough effect in the signal ratio in the repeat runs, not every such curve was filed as active; inconclusive = weak or mixed curves, or effect the other way; inactive = no such curve, though single readings can be large or run the other way; the % refers to the signal ratio; note: potency is the fitted concentration of half-maximal effect)
Outline: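 Quantitative high-throughput format in HepG2 cells bearing an integrated ARE-beta-lactamase reporter. Compound exposure lasted 16 h at 37 C, and fluorescence was read 2 h after adding LiveBLAzer B/G substrate at room temperature.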

[16] = qHTS assay for small molecule agonists of the antioxidant response element (ARE) signaling pathway - cell viability counter screen (AID 743203; calls by dose curve; note: nearly all actives have a fitted effect of over 55% in size; note: potency is the fitted concentration of half-maximal effect)
Outline: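 HepG2 cells carrying ARE-driven beta-lactamase; 2,000 cells/well; 5 hrs plating; compound pinned from DMSO; 16 hrs 37C/5% CO2; CellTiter-Glo added; 30 min RT; luminescence.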

[17] = qHTS assay for small molecule activators of the heat shock response signaling pathway - cell viability counter screen (AID 743209); note: nearly all actives have a fitted effect of over 50% in size; note: potency is the fitted concentration of half-maximal effect
Outline: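 Luminescence from CellTiter-Glo, added after the beta-lactamase FRET read, gave the viability signal. Cells were HSE-bla HeLa treated with DMSO-dissolved compounds for 5 h at 37 C following overnight plating.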

[18] = qHTS assay for small molecule activators of the heat shock response signaling pathway (AID 743210; active = well fitted activation curve with a large enough effect in the signal ratio in the repeat runs, with a control signal flat, not every such curve was filed as active; inconclusive = weak or mixed curves; the % refers to the signal ratio;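 note: HeLa cells with beta-lactamase reporter driven by heat shock elements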)
Outline: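 HeLa HSE-bla cells, overnight plating; cpd in DMSO 5 h, 37 C; LiveBLAzer B/G FRET substrate 2.5 h RT; fluorescence intensity read.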

[19] = qHTS assay to identify small molecule agonists of the peroxisome proliferator-activated receptor delta (PPARd) signaling pathway - cell viability counter screen (AID 743211); note: nearly all actives have a fitted effect of over 55% in size; note: potency is the fitted concentration of half-maximal effect
Outline: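 Viability was measured as CellTiter-Glo luminescence (30 min, room temperature) in the same wells as the beta-lactamase readout. GeneBLAzer PPARd UAS-bla HEK293H cells received compound after 5 h plating and were incubated 17 h at 37 C.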

[20] = molecular target: Peroxisome proliferator-activated receptor delta (Homo sapiens) (UniProt Q03181); assay: qHTS assay to identify small molecule agonists of the peroxisome proliferator-activated receptor delta (PPARd) signaling pathway (AID 743212; calls by dose curve)
Chain of Peroxisome proliferator-activated receptor delta (Homo sapiens) (Q03181 whole entry, looked up): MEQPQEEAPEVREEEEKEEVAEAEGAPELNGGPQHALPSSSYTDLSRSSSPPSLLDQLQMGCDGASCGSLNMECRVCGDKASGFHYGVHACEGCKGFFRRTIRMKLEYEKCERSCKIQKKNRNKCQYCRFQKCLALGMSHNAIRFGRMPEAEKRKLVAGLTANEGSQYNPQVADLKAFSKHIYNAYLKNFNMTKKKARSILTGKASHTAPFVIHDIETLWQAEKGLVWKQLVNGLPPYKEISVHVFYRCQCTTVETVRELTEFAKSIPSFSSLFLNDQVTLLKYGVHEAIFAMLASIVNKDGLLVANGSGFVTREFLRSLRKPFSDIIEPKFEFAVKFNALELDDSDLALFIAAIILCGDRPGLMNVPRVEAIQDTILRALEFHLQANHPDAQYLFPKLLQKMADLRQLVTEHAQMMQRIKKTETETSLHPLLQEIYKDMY
Outline: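 HEK293H PPARd-bla cells; 5 h preincubation 37 C/5% CO2; compound (DMSO) 37 C; LiveBLAzer B/G FRET substrate 2 h RT; fluorescence intensity.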

SMILES: O=C(O)C(Cl)Cl
- Potency [1]: inactive
- Potency [2]: inactive and 61.1 µM (active)
- Potency [3]: inactive
- Potency [4]: inactive
- Potency [5]: inactive
- Potency [6]: inactive
- Potency [7]: inactive
- Potency [8]: inactive
- Potency [9]: inactive
- Potency [10]: inactive
- Potency [11]: inactive
- Potency [12]: inactive
- Potency [13]: inactive
- Potency [14]: inactive
- Potency [15]: inactive
- Potency [16]: inactive
- Potency [17]: inactive
- outcome [18]: inactive
- Potency [19]: inactive
- outcome [20]: inactive

SMILES: Cc1cc(Cl)ccc1OCC(=O)O
- Potency [1]: inactive
- Potency [2]: inactive
- Potency [3]: inactive
- Potency [4]: inactive
- Potency [5]: inactive
- Potency [6]: inactive
- Potency [7]: inactive
- Potency [8]: inactive
- Potency [9]: inactive
- Potency [10]: inactive
- Potency [11]: inactive
- Potency [12]: inactive
- Potency [13]: inactive
- Potency [14]: inactive
- Potency [15]: inactive
- Potency [16]: inactive
- Potency [17]: inactive
- outcome [18]: inactive
- Potency [19]: inactive

SMILES: CC(=O)[O][Hg][c]1ccccc1
- Potency [1]: 422 nM (active) and 215 nM (active) and 217 nM (active)
- Potency [2]: inactive
- Potency [3]: 6.16 µM [inconclusive] (active)
- Potency [4]: 5.35 µM (active) and 2.43 µM (active) and 5.49 µM (active)
- Potency [5]: 26.8 µM [inconclusive] (active) and 34.4 µM [inconclusive] (active) and 1.1 µM [fluorescent] (active)
- Potency [8]: 2.98 µM (active) and 3.04 µM (active) and 4.33 µM (active)
- Potency [9]: 3.35 µM (active) and 1.36 µM (active) and 686 nM (active)
- Potency [10]: 5.31 µM (active) and 1.36 µM (active) and 770 nM (active)
- Potency [11]: inactive
- Potency [12]: 9.44 µM (active) and 4.29 µM (active) and 4.86 µM (active)
- Potency [14]: 686 nM (active) and 309 nM (active) and 1.88 µM (active)
- Potency [16]: 762 nM (active) and 433 nM (active) and 1.19 µM (active)
- Potency [17]: 1.22 µM (active) and 1.1 µM (active) and 2.11 µM (active)
- Potency [19]: 611 nM (active) and 977 nM (active) and 2.98 µM (active)

SMILES: COP(=O)(OC)OC=C(Cl)Cl
- Potency [1]: inactive
- Potency [2]: inactive
- Potency [3]: 10.7 µM [inhibitor] (active) and inactive
- Potency [4]: inactive
- Potency [5]: inactive
- Potency [6]: inactive
- Potency [7]: inactive
- Potency [8]: inactive
- Potency [9]: inactive
- Potency [10]: inactive
- Potency [11]: inactive
- Potency [12]: inactive
- Potency [14]: inactive
- Potency [15]: inactive
- Potency [16]: inactive
- Potency [17]: inactive
- Potency [19]: inactive
- outcome [20]: inactive

SMILES: Nc1ccc(Cl)cc1
- Potency [1]: inactive
- Potency [2]: inactive
- Potency [3]: 9.95 µM [inconclusive] (active)
- Potency [4]: inactive
- Potency [5]: inactive
- Potency [6]: inactive
- Potency [7]: inactive
- Potency [8]: inactive
- Potency [9]: inactive
- Potency [10]: inactive
- Potency [11]: 24.3 µM (active) and 30.6 µM (active) and 24.8 µM (active)
- Potency [12]: inactive
- Potency [13]: 0.0871 µM (active)
- Potency [14]: inactive
- Potency [15]: inactive
- Potency [16]: inactive
- Potency [17]: inactive
- outcome [18]: inactive
- Potency [19]: inactive
- outcome [20]: inactive

SMILES: CC[N+](CC)(CC)CC
- Potency [1]: inactive
- Potency [2]: inactive
- Potency [4]: inactive
- Potency [8]: inactive
- Potency [9]: inactive
- Potency [10]: inactive
- Potency [11]: inactive
- Potency [12]: inactive
- Potency [14]: inactive
- Potency [15]: inactive
- Potency [16]: inactive
- Potency [17]: inactive
- outcome [18]: inactive
- Potency [19]: inactive

SMILES: CCCCCC[n+]1ccccc1
- Potency [1]: inactive
- Potency [2]: inactive
- Potency [4]: inactive
- Potency [8]: inactive
- Potency [9]: inactive
- Potency [10]: inactive
- Potency [11]: inactive
- Potency [12]: inactive
- Potency [14]: inactive
- Potency [15]: 43.2 µM (active) and inactive and 17.2 µM (active)
- Potency [16]: inactive
- Potency [17]: inactive
- outcome [18]: inactive
- Potency [19]: 55.5 µM (active) and 55.3 µM (active) and inactive

SMILES: CC[N+]1(C)CCCC1
- Potency [1]: inactive
- Potency [2]: inactive
- Potency [4]: inactive
- Potency [8]: inactive
- Potency [9]: inactive
- Potency [10]: inactive
- Potency [11]: inactive
- Potency [12]: inactive
- Potency [14]: inactive
- Potency [15]: inactive
- Potency [16]: inactive
- Potency [17]: inactive
- outcome [18]: inactive
- Potency [19]: inactive

SMILES: CCCCCCCCCCCCCC[P+](CCCCCC)(CCCCCC)CCCCCC
- Potency [1]: 3.87 µM (active) and 4.36 µM (active) and 2.43 µM (active)
- Potency [2]: inactive
- Potency [3]: 982 nM [inconclusive] (active) and 985 nM [inconclusive] (active) and 775 nM [inconclusive] (active)
- Potency [4]: 13.9 µM (active) and 11.1 µM (active)
- Potency [7]: 4.88 µM (active) and 3.89 µM (active) and 3.43 µM (active)
- Potency [8]: 19.4 µM (active) and 13.8 µM (active)
- Potency [9]: 6.14 µM (active) and 3.89 µM (active) and 1.09 µM (active)
- Potency [10]: 24.4 µM (active) and 12.3 µM (active)
- Potency [11]: inactive
- Potency [12]: 61.4 µM (active) and 54.9 µM (active) and inactive
- Potency [14]: 24.7 µM (active) and 7.82 µM (active) and 2.45 µM (active)
- Potency [15]: inactive
- Potency [16]: 24.4 µM (active) and 15.5 µM (active) and inactive
- Potency [17]: 6.19 µM (active) and 7.82 µM (active)
- outcome [18]: inactive
- Potency [19]: 7.8 µM (active) and 2.47 µM (active) and 61.6 nM (active)
- outcome [20]: inactive

SMILES: O=[N+]([O-])c1ccccc1O
- Potency [1]: inactive
- Potency [2]: inactive
- Potency [4]: inactive
- Potency [8]: inactive
- Potency [9]: inactive
- Potency [10]: inactive
- Potency [11]: inactive
- Potency [12]: inactive
- Potency [13]: inactive
- Potency [14]: inactive
- Potency [15]: inactive
- Potency [16]: inactive
- Potency [17]: inactive
- outcome [18]: inactive
- Potency [19]: inactive

SMILES: CC(Cl)(Cl)C(=O)O
- Potency [1]: inactive
- Potency [2]: inactive
- Potency [3]: inactive
- Potency [4]: inactive
- Potency [5]: inactive
- Potency [6]: inactive
- Potency [7]: inactive
- Potency [8]: inactive
- Potency [9]: inactive
- Potency [10]: inactive
- Potency [11]: inactive
- Potency [12]: inactive
- Potency [13]: inactive
- Potency [14]: inactive
- Potency [15]: inactive
- Potency [16]: inactive
- Potency [17]: inactive
- outcome [18]: inactive
- Potency [19]: inactive
- outcome [20]: inactive

SMILES: COc1ccc(N)cc1
- Potency [1]: inactive
- Potency [2]: inactive
- Potency [4]: inactive
- Potency [8]: inactive
- Potency [9]: inactive
- Potency [10]: inactive
- Potency [11]: 60.1 µM (active) and inactive and 30.6 µM (active)
- Potency [12]: inactive
- Potency [14]: inactive
- Potency [15]: inactive
- Potency [16]: inactive
- Potency [17]: inactive
- outcome [18]: inactive
- Potency [19]: inactive
- outcome [20]: inactive

Source: PubChem BioAssay (Tox21)
